Assay results taken from PubChem BioAssay (NCI).
About 83,000 compounds went through this panel and 20% of them were active in at least one assay; those are over-represented in the sample as a whole.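 Interpretation: 100, growth as untreated; towards 0, rising growth inhibition; 0, no net growth; 0 to -100, cell death. Compounds scoring below 10 were considered active.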 Values without a mark were called inactive. The source made the active and inactive calls.

Assays:
Experiment in all cases: NCI-60 one-dose screen, 48 h (100 = growth as untreated, 0 = no growth, -100 = all killed)
SR leukemia = details: 10 µM unless noted
RPMI-8226 leukemia = details: 10 µM
OVCAR-8 ovarian = details: 10 µM unless noted
OVCAR-5 ovarian = details: 10 µM unless noted
OVCAR-4 ovarian = details: 10 µM unless noted
SK-OV-3 ovarian = details: 10 µM
IGROV1 ovarian = details: 10 µM unless noted
OVCAR-3 ovarian = details: 10 µM unless noted
HS 578T breast = details: 10 µM unless noted
NCI/ADR-RES ovarian = details: 10 µM unless noted
T-47D breast = details: 10 µM
BT-549 breast = details: 10 µM unless noted
MDA-MB-435 melanoma = details: 10 µM unless noted
SW-620 colon = details: 10 µM unless noted
MCF7 breast = details: 10 µM unless noted
HCT-116 colon = details: 10 µM unless noted
HCC-2998 colon = details: 10 µM unless noted
KM12 colon = details: 10 µM unless noted

Row | SMILES | growth (SR leukemia) | growth (RPMI-8226 leukemia) | growth (OVCAR-8 ovarian) | growth (OVCAR-5 ovarian) | growth (OVCAR-4 ovarian) | growth (SK-OV-3 ovarian) | growth (IGROV1 ovarian) | growth (OVCAR-3 ovarian) | growth (HS 578T breast) | growth (NCI/ADR-RES ovarian) | growth (T-47D breast) | growth (BT-549 breast) | growth (MDA-MB-435 melanoma) | growth (SW-620 colon) | growth (MCF7 breast) | growth (HCT-116 colon) | growth (HCC-2998 colon) | growth (KM12 colon)
1 | O=C1NC(=O)C2(CCCC2C(=O)O)N1 (centres undefined) | 90.4% | 103% | 100% | 110% | 99.4% | 119% | 131% | 120% | 115% | 100% | 106% | 102% | 105% | 108% | 96.2% | 98.4% | 100% | 113%
2 | CON=C1C[C@]2(C[C@@H]3C[C@@H](C/C=C(\C)C[C@@H](C)/C=C/C=C4\CO[C@@H]5[C@H](O)C(C)=C[C@@H](C(=O)O3)[C@]45O)O2)O[C@H](/C(C)=C/C(C)C)[C@H]1C | -39.5% (active) | 43.7% | 66.4% | 70.1% | 57.2% | 95.2% | 28.1% | 1.95% (active) | 60.2% | 64.8% | 29.7% | 89.2% | 43.7% | 34.5% | 42% | 17.8% | 48.7% | 33.4%
3 | FC(F)(F)c1cc(CNc2nc(Cl)ncc2Br)cc(C(F)(F)F)c1 | 38.2% | 70.9% | 91.5% | 96.6% | 98.5% | 81.1% | 75% | 85.6% | 54.5% | 92.7% | 82.1% | 90% | 45.9% | 103% | 93.3% | 96.1% | 97.8% | 71.2%
4 | CCCC1=NNC(=O)C1 | 103% | 100% | 102% | 103% | 106% | 104% | 103% | 120% | 110% | 115% | 101% | 99.2% | 98.5% | 99.8% | 96.3% | 98.5% | 119% | 117%
5 | CC1(C)CC(=O)C2=C(C1)Nc1cc3c(cc1C2c1ccc(F)cc1)OCO3 (centres undefined) | 90.4% | 92.1% | 97% | 107% | 93.9% | 97.6% | 100% | 103% | 88.3% | 90.7% | 85.3% | 110% | 102% | 104% | 90.6% | 96.7% | 102% | 99.3%
6 | CCCCCCCCCCCCCCNc1nc(CO)ncc1-c1ccc(C(F)(F)F)cc1 | 102% | 93.9% | 99.5% | 103% | 112% | 91.7% | 104% | 103% | 93.2% | 100% | 95.6% | 110% | 102% | 103% | 96.2% | 94.1% | 99.4% | 99.4%
7 | Cc1nc2cc(Nc3nc(N4CCOCC4)nc(N4CCN(C)CC4)n3)ccc2n1Cc1ccccc1 | 93% | 102% | 98.3% | 96.7% | 100% | 103% | 103% | 115% | 108% | 110% | 99.6% | 103% | 100% | 104% | 98.8% | 98.2% | 113% | 115%
8 | CC1SC(c2cccc(Oc3ccccc3)c2)N(CCc2cccs2)C1=O (centres undefined) | -2.19% (active) | -13.5% (active) | 0% (active) | -13.9% (active) | 8.45% (active) | -8.94% (active) | -23.6% (active) | -98.1% (active) | -44.8% (active) | -28% (active) | 0.211% (active) | -69.2% (active) | -43.1% (active) | -3.96% (active) | -0.665% (active) | -85.6% (active) | -32.9% (active) | -25.2% (active)
